Unmarked numbers belong to inactive results. Active and inactive are the calls of the source. Rule as the data show it, unless noted: active = inhibition above about 25%; inactive = the rest.

Assay [1] concerns the target Nuclear receptor coactivator 3 (Homo sapiens) (UniProt Q9Y6Q9). Nature of the assay: NCOA3 GAL4-fusion reporter inhibition – cell-based, luminescence, quadruplicate, confirmation (AID 588792;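 active = mean inhibition over 43.08%, the solvent-only control mean plus 3 SD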;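 also: 0% = DMSO treated cells and 100% = gossypol at 36 µM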). Particulars: HEK293 GAL4-SRC3 luciferase reporter, at 3.6 µM, hits give high values. (In general: In a reporter assay the amount or activity of a reporter protein is the signal.)
Assay [2] concerns transactivating tegument protein VP16 (Human herpesvirus 1), Gal4-VP16 luciferase reporter. Nature of the assay: repression of VP16-driven luciferase reporter – cell-based, luminescence, high throughput, counter-screen for SRC3 inhibitor project (AID 588794; in the data active = inhibition above about 30%). The conditions noted are these: mammalian cells, at 3.6 µM, hits give high values.
Assay [3] has as its target Nuclear receptor coactivator 1 (Homo sapiens) (UniProt Q15788). Nature of the assay: NCOA1 GAL4-fusion reporter inhibition – cell-based, luminescence, quadruplicate, confirmation (AID 588820;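 active = mean inhibition above 46.68%, the untreated control wells mean plus 3 SD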;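 also: 0% = DMSO wells and 100% = gossypol 36 µM treated wells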). The conditions noted are these: HEK293 GAL4-SRC1 luciferase reporter, at 3.6 µM, hits give high values.
Assay [4] can be described thus: repression of VP16-driven luciferase reporter – cell-based, luminescence, high throughput, counter-screen for SRC1 inhibitor project (AID 588824). Particulars: cell-based VP16 transactivation luciferase luminescence; at 3.6 µM; hits give high values.

Nuclear receptor coactivator 1 (Homo sapiens), sequence (Q15788 whole entry, looked up, the tested form may be a part): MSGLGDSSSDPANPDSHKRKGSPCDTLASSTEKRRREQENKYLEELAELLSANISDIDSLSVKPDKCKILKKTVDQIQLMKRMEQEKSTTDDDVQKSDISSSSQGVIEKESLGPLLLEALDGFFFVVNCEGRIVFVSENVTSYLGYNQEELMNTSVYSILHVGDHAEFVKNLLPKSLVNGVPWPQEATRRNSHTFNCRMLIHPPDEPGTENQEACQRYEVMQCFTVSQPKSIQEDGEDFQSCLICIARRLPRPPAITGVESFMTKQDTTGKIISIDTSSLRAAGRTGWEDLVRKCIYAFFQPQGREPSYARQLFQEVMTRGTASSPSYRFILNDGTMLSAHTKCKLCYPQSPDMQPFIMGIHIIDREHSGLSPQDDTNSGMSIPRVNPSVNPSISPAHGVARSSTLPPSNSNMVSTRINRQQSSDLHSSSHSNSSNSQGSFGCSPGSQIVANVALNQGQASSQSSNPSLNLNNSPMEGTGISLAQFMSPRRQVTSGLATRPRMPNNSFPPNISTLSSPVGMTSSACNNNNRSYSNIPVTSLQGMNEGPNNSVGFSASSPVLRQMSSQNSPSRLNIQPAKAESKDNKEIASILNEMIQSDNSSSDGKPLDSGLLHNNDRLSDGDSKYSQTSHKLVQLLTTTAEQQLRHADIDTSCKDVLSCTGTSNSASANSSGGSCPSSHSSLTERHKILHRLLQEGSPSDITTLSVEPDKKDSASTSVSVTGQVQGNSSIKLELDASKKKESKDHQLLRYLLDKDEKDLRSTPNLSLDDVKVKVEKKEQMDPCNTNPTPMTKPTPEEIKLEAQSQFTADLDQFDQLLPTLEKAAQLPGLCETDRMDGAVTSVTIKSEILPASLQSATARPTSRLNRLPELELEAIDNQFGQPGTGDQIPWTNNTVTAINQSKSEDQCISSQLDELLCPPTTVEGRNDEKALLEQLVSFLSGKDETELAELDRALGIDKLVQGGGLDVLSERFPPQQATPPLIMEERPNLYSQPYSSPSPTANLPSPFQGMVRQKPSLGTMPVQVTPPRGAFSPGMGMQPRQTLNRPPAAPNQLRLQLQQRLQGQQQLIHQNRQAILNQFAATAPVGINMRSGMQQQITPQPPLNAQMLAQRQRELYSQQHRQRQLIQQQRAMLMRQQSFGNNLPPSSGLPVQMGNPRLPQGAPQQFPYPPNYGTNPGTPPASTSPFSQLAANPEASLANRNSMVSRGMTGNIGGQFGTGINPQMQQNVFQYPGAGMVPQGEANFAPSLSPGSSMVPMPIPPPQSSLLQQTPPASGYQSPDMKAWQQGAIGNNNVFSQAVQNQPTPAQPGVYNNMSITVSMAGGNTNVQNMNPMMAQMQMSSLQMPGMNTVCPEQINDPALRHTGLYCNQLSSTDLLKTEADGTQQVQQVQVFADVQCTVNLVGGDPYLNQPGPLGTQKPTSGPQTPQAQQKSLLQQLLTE
Nuclear receptor coactivator 3 (Homo sapiens), sequence (Q9Y6Q9 whole entry, looked up, the tested form may be a part): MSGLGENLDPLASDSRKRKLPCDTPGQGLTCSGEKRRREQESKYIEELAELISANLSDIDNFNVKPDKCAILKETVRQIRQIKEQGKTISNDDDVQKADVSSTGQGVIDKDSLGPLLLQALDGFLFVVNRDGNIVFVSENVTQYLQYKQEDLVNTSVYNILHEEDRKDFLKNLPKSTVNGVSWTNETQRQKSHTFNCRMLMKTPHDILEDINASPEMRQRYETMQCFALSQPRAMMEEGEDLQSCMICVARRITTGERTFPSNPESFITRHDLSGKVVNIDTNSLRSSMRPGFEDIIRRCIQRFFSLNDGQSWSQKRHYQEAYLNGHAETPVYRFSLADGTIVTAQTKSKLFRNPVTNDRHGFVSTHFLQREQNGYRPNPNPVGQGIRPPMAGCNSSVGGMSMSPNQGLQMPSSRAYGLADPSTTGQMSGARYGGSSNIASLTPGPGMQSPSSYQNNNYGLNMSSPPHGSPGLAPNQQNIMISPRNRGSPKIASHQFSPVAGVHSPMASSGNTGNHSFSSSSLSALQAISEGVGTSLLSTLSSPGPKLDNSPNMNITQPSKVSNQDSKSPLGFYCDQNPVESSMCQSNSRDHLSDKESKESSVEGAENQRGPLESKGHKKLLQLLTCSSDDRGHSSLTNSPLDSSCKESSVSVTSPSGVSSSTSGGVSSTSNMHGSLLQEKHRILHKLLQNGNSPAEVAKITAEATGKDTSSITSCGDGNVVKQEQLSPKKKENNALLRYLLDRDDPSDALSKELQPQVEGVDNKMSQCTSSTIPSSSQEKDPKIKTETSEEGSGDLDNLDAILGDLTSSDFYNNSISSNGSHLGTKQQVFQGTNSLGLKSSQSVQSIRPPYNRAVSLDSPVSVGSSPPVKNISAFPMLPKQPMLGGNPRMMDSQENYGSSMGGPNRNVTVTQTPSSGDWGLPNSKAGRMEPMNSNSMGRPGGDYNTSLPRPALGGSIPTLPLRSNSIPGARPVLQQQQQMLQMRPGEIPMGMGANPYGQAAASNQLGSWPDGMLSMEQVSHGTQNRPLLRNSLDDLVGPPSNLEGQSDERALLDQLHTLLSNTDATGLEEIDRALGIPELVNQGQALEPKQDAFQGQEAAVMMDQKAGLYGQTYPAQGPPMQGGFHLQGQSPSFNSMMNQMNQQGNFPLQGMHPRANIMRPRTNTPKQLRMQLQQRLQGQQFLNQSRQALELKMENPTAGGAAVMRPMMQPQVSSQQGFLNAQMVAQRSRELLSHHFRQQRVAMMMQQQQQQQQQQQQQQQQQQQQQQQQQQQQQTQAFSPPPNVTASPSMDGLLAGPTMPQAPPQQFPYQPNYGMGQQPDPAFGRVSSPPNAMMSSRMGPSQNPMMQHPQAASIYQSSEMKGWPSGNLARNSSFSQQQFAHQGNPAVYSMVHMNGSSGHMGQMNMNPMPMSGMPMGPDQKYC

One may read the inhibition as the change of the read-out against control, counted positive when it falls. Regarding `COc1ccc(-n2ncc3c(N4CCCCC4)ncnc32)cc1`, the inhibition was 51.2% (active) in assay [1], 41.7% (active) in assay [2], -11.5% in assay [3] and 23.9% in assay [4].

Consider `Cn1c(CC(=O)Nc2ccc(Cl)c(Cl)c2)nnc1SCC(=O)N1CCN(c2ccccc2)CC1`, for which the inhibition in assay [1] was 14.9%; in assay [2] it was 12.5%; in assay [3] it was 9.04%; in assay [4], 9.79%.

As for `CC(=O)N1CCN(c2ccc(Oc3ncnc4sccc34)cc2)CC1`, the inhibition was 25.7% in assay [1], 16.9% in assay [2], 27.3% in assay [3] and 16.9% in assay [4].

As for `COc1ccc(Nc2nc(N3CCCC3)nc3ccccc23)c(OC)c1`, the inhibition in assay [1] was 16.8%; in assay [2] it was 37.1% (active); in assay [3], 5.96%; in assay [4] it was 33.2% (active).

With `CC1CCN(c2nc3ccc(C(=O)O)cc3s2)CC1`, the inhibition in assay [1] is 10.7%; in assay [2], -7.13%; in assay [3] it was -48.3%; in assay [4] it was -1.81%.

As for `Cc1ccc(NC(=O)NC2CC(=O)N(c3ccc4c(c3)OCCO4)C2)cc1C` (stereo not drawn), the inhibition is 41.9% in assay [1], 33.8% (active) in assay [2], 46% in assay [3] and 20.9% in assay [4].

`CCn1ccnc1CN(C)Cc1cn[nH]c1-c1ccc(OC)c(F)c1`: the inhibition in assay [1] is 36.8%; in assay [2] it was 26.1%; in assay [3], 34.3%; in assay [4], 28% (active).

As for `COc1ccc(O)c(/C=N/NC(=O)c2c(C)nnn2-c2nonc2N)c1`, the inhibition is 25.4% in assay [1], 19.7% in assay [2], 14.4% in assay [3] and 12% in assay [4].

For the compound `CN1CC(=O)N2C(c3ccc(Cl)cc3)c3[nH]c4ccccc4c3C[C@H]2C1=O` (stereo partly drawn), the inhibition in assay [1] is 41.6%; in assay [2] it was 29.5% (active); in assay [3] it was 25%; in assay [4] it was 33.9% (active).

`COc1ccc(NC(=O)c2cc([N+](=O)[O-])ccc2O)cc1`: the inhibition in assay [1] is 42.1%; in assay [2] it was 35.5% (active); in assay [3] it was -37.7%; in assay [4] it was 29.2% (active).

Turning to `Nc1nc(=O)n(C2CC(O)C(CO)O2)cc1F` (stereo not drawn), the inhibition was 58.5% (active) in assay [1], 37.5% (active) in assay [2], 57.2% (active) in assay [3] and 40.9% (active) in assay [4].

As to `O=[N+]([O-])c1ccc(Oc2ccc(F)cc2)c2ccncc12`, the inhibition is 46.8% (active) in assay [1], 36% (active) in assay [2], 47.6% (active) in assay [3] and 35.4% (active) in assay [4].

For `Cc1ccc(C(=O)Nc2nc(-c3ccccn3)cs2)cc1S(=O)(=O)N1CCOCC1`, the inhibition was 17% in assay [1], 29% in assay [2], 13.8% in assay [3] and 35.8% (active) in assay [4].

On to `CC(C)(C)S(=O)N1Cc2cc(C(=O)NCC(F)(F)F)nc(-c3cccc(-c4cccc(F)c4)c3)c2[C@@H]1CCO` (stereo partly drawn), for which the inhibition in assay [1] was 10.3%; in assay [2] it was 2.05%; in assay [3] it was -14.2%; in assay [4] it was -2.6%.

Turning to `O=C(N/N=C/c1c(O)ccc2ccccc12)c1cccc(C(F)(F)F)c1`, the inhibition in assay [1] is 82.3% (active); in assay [2], 78.6% (active); in assay [3], 60.8% (active); in assay [4], 77.4% (active).

On to `O=C(N/N=C/c1cc([N+](=O)[O-])ccc1O)c1cccc(N2CCCC2=O)c1`, for which the inhibition in assay [1] is 15.9%; in assay [2], 14.3%; in assay [3], 34.5%; in assay [4] it was 4.04%.

For `Cc1ccc(-c2cc3c(N=O)c4ccccc4c-3n[nH]2)cc1`, the inhibition in assay [1] is 66.2% (active); in assay [2], 59.7% (active); in assay [3] it was 30.2%; in assay [4] it was 53% (active).

For `COc1ccc(N/N=C(\C#N)C(=N)SCc2ccccc2)cc1`, the inhibition is 25.9% in assay [1], 34.2% (active) in assay [2], 35.7% in assay [3] and 29.5% (active) in assay [4].

With `CCOc1ccc(-n2c(C)c(C(C)=O)c3cc(OC(C)=O)ccc32)cc1`, the inhibition in assay [1] was 67.3% (active); in assay [2], 44.5% (active); in assay [3], 65.8% (active); in assay [4], 47.6% (active).

For the compound `COC1CC(C)C(OC)c2cc(O)cc(c2O)NC(=O)C(C)=CC=CC(C)C(OC(N)=O)C(C)=CC(C)C1OC` (stereo not drawn), the inhibition in assay [1] is 72.5% (active); in assay [2], 80.2% (active); in assay [3], -2.07%; in assay [4], 77% (active).

Consider `CC(C)Cn1c(N)c(C(=O)CSc2ccc3c(c2)OCCO3)c(=O)n(C)c1=O`, for which the inhibition in assay [1] was 35.5%; in assay [2], 56.9% (active); in assay [3], 46%; in assay [4] it was 51.9% (active).

As for `O=C(N/N=C(\c1ccccc1)c1ccccn1)c1ccccc1Cl`, the inhibition in assay [1] was 35.8%; in assay [2] it was 22.1%; in assay [3], 25.9%; in assay [4], 12.4%.

As for `Cc1cccc(CNc2ncnc3ccc(-c4ccoc4)cc23)c1`, the inhibition in assay [1] is 47% (active); in assay [2] it was 40.7% (active); in assay [3] it was 45.1%; in assay [4], 46% (active).

Regarding `COc1cc(/C=N/NC(=Nc2ccc(C)cc2)c2nc3ccccc3s2)ccc1O`, the inhibition in assay [1] was 35.6%; in assay [2], 9.45%; in assay [3] it was 11.4%; in assay [4], -38%.

Take `CCOC(=O)c1c(C)n(C)c2ccc(OC)c(NC(=O)c3cccs3)c12`: the inhibition in assay [1] is 22.9%; in assay [2], 35.7% (active); in assay [3], 41.6%; in assay [4] it was 44.5% (active).

Take `CCCC(=O)NC(c1ccccc1OC)c1ccc2cccnc2c1O` (stereo not drawn): the inhibition in assay [1] was 61.1% (active); in assay [2], 37.8% (active); in assay [3] it was 52.2% (active); in assay [4], 41.9% (active).

On to `O=C(NNC1=Nc2cccc3cccc1c23)c1ccccc1Br`, for which the inhibition in assay [1] was 19.4%; in assay [2] it was 22.2%; in assay [3], 14.2%; in assay [4] it was 17.2%.

As for `CN(Cc1c(C(=O)N/N=C/c2ccccc2O)nnn1-c1nonc1N)C1CCCCC1`, the inhibition is 66.8% (active) in assay [1], 46.5% (active) in assay [2], 59.7% (active) in assay [3] and 59.8% (active) in assay [4].

Consider `c1ccc(CNc2c3ccccc3nc3ccccc23)cc1`, for which the inhibition in assay [1] was 11.8%; in assay [2], 43.6% (active); in assay [3], 0.54%; in assay [4] it was 54.9% (active).

For the compound `N=c1c2c(-c3ccccc3)c(-c3ccccc3)n(Cc3ccccc3)c2ncn1CCCO`, the inhibition was 12% in assay [1], 53.2% (active) in assay [2], 42.6% in assay [3] and 51% (active) in assay [4].

Take `CCCc1c(C)nc2ccccc2c1SCCC#N`: the inhibition in assay [1] is 29.6%; in assay [2], 29%; in assay [3], 39.6%; in assay [4], 25.5% (active).

On to `O=c1[nH]c(=O)n(C2C[C@H](O)[C@@H](CO)O2)cc1C(F)(F)F` (stereo partly drawn), for which the inhibition was 45.7% (active) in assay [1], 40% (active) in assay [2], 54.4% (active) in assay [3] and 44.3% (active) in assay [4].

As for `O=[N+]([O-])c1cccc(C=NNc2ccc3ccccc3n2)c1O`, the inhibition is -4.77% in assay [1], -23.2% in assay [2], -90.4% in assay [3] and -49.2% in assay [4].

On to `O=C(Nc1c(-c2ccccc2)[nH][nH]c1=O)c1cccc(C(F)(F)F)c1`, for which the inhibition is 15.3% in assay [1], 6.35% in assay [2], 22% in assay [3] and 0.94% in assay [4].

With `O=C(Nc1ccc(N2CCN(C(=O)c3ccccc3F)CC2)cc1)c1cncc(Br)c1`, the inhibition was 64.7% (active) in assay [1], 37.8% (active) in assay [2], 34.5% in assay [3] and 48% (active) in assay [4].

For `N=c1c2c(-c3ccccc3)c(-c3ccccc3)n(Cc3ccccc3)c2ncn1CCCn1ccnc1`, the inhibition in assay [1] was 26.8%; in assay [2] it was 62.5% (active); in assay [3], 57.4% (active); in assay [4], 62.8% (active).

Consider `Nc1ncnc(NCc2ccc(F)cc2)c1[N+](=O)[O-]`, for which the inhibition in assay [1] is 62.7% (active); in assay [2] it was 29.8% (active); in assay [3] it was 52.7% (active); in assay [4], 29.9% (active).

Consider `COc1cc2c(cc1OC)C(C)N(C(=O)c1cccc([N+](=O)[O-])c1)CC2` (stereo not drawn), for which the inhibition in assay [1] is 34%; in assay [2] it was 23.4%; in assay [3], 17.3%; in assay [4], 22.3%.

As to `COc1ccc2[nH]c(=O)c(CN(CCN3CCCC3)C(=O)Nc3ccccc3Cl)cc2c1`, the inhibition is 31.9% in assay [1], 20.4% in assay [2], 36% in assay [3] and 18.6% in assay [4].

On to `Oc1ccc(-c2n[nH]c(=S)n2-c2ccc3c(c2)OCCO3)c(O)c1`, for which the inhibition is 50% (active) in assay [1], 34% (active) in assay [2], 20.9% in assay [3] and 43.7% (active) in assay [4].

For `O=C(Nc1nc(-c2ccccc2)cs1)C1CCCN(S(=O)(=O)c2ccccc2)C1` (stereo not drawn), the inhibition was -1.67% in assay [1], 16.4% in assay [2], -23.1% in assay [3] and 22.9% in assay [4].

Regarding `O=[N+]([O-])c1cccc2c1ccc1ncccc12`, the inhibition was 33% in assay [1], 11.7% in assay [2], 36% in assay [3] and 15.9% in assay [4].
